Out of some 110 compounds screened, fewer than 10 were called active.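 How the source made its calls: active means EC50 at or below 33 microM; inactive means the rest.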 A selection follows. Potency and affinity values are given separately.
These molecules were tested against Ammonium transporter MEP2, Saccharomyces cerevisiae (strain ATCC 204508 / S288c) (UniProt P41948) (assay: yeast MEP2-GFP fusion level changes, TOR pathway – flow cytometry, KU SAR set, S. cerevisiae, dose response (AID 488801)).
Ammonium transporter MEP2, Saccharomyces cerevisiae (strain ATCC 204508 / S288c), sequence (P41948 whole entry, the tested form may be a part): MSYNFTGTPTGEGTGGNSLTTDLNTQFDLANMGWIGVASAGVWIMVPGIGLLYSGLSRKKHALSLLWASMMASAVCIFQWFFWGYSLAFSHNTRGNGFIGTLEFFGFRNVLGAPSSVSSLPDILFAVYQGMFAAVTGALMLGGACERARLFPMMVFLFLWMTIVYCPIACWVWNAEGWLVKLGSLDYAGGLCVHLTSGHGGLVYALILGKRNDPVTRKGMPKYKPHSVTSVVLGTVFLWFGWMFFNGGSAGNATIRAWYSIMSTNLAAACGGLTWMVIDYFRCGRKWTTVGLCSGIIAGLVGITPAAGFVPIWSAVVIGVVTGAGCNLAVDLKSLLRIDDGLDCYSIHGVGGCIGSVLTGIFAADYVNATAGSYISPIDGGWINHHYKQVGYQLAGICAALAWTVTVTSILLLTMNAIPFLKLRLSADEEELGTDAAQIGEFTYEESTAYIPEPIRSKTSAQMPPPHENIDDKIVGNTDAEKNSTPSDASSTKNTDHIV

outcome, inactive:
O=[N+]([O-])c1ccc(O)c2ncccc12
CC(C)(C)c1ccc(NC(=O)COC(=O)c2ccc([N+](=O)[O-])s2)cc1
Nc1nc(NCc2ccco2)nc(Nc2cccc(F)c2)c1[N+](=O)[O-]
CC(C)(C)C(=O)NC(=S)NNC(=O)c1ccc(-c2ccccc2)cc1
CNc1nc(N)c([N+](=O)[O-])c(NCc2ccccc2)n1
CCC(C)Nc1nc(N)c([N+](=O)[O-])c(Nc2cccc(F)c2)n1 (stereo not drawn)
CNc1nc(N)c([N+](=O)[O-])c(Nc2cc(OC)ccc2OC)n1
Nc1nc(Nc2ccccc2F)nc(Nc2cccc(F)c2)c1[N+](=O)[O-]
O=C(CCc1ccccc1)NNC(=S)NC(=O)c1ccccc1
CC(Oc1ccc(Cl)cc1)C(=O)NNC(=S)NC(=O)c1ccco1 (stereo not drawn)
O=[N+]([O-])c1cc(O)c2ncccc2c1
Cc1ccc2nc(Cl)c3nnnn3c2c1
Cc1nn2c(-c3ccncc3)nnc2c2ccccc12
